# Assay results taken from article PMC7862700, “An all-to-all approach to the identification of sequence-specific readers for epigenetic DNA modifications on cytosine”.
# How the values were obtained:
# Experiment in all cases: DAPPL (digital affinity profiling via proximity ligation, sequencing); 10 mM Tris-HCl pH 7.5, 50 mM NaCl, 1 mM DTT, 4% glycerol, room temperature, 30 min; GST-TFs on glutathione beads, 16-mer random dsDNA library, 0.1% formaldehyde crosslink after washing; high values mean tight binding
# FEV = molecular target: T1, FEV (Homo sapiens, UniProt Q99581 1-238); details: protein: recombinant; tags: N-terminal GST; dsDNA, one strand shown
# T1 sequence: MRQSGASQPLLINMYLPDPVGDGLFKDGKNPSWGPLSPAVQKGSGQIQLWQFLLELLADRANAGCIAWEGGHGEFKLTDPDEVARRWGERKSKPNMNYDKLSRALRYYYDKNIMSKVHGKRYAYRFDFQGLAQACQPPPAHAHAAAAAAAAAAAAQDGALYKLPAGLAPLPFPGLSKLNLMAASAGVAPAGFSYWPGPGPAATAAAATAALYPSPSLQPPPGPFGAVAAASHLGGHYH
# How it was run: (§1)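 In yeast, human transcription factors were expressed with a GST fusion, then pulled down on glutathione beads and given DNA barcodes. Pooled with a tag-only sample, they were exposed to 200 nmole of a 16-mer random double-stranded DNA library (Tris/NaCl/DTT/glycerol buffer, room temperature, 30 min), washed, crosslinked with 0.1% formaldehyde, proximity-ligated using BsaI/T4 ligase for 1 h at 37 °C, PCR-amplified and read on an Illumina NextSeq500. Each hexamer's frequency of reads for a factor, divided by the matching frequency for the tag-only sample, gives the binding signal.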
# ETV5 = ETV5 (Homo sapiens, UniProt P41161 1-510); details: protein: recombinant; tags: N-terminal GST; dsDNA, one strand shown
# How it was run: as §1
# HSF1 = HSF1 (Homo sapiens, UniProt Q00613 1-529); details: protein: recombinant; tags: N-terminal GST; chain copies: 3; dsDNA, one strand shown
# How it was run: as §1
# SPIC = molecular target: T2, SPIC (Homo sapiens, UniProt Q8N5J4 1-248); details: protein: recombinant; tags: N-terminal GST; dsDNA, one strand shown
# T2 sequence: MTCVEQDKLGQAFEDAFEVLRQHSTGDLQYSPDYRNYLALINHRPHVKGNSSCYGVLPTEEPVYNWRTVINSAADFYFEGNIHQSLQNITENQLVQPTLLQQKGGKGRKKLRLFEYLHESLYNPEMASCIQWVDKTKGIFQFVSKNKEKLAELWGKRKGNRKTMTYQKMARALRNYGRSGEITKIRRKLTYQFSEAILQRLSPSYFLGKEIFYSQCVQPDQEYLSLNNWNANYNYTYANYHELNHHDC
# How it was run: as §1
# ELF4 = ELF4 (Homo sapiens, UniProt Q99607 1-663); details: protein: recombinant; tags: N-terminal GST; dsDNA, one strand shown
# How it was run: as §1
# ELK4 = molecular target: T3, ELK4 (Homo sapiens, UniProt P28324-2 1-405); details: protein: recombinant; tags: N-terminal GST; dsDNA, one strand shown
# T3 sequence: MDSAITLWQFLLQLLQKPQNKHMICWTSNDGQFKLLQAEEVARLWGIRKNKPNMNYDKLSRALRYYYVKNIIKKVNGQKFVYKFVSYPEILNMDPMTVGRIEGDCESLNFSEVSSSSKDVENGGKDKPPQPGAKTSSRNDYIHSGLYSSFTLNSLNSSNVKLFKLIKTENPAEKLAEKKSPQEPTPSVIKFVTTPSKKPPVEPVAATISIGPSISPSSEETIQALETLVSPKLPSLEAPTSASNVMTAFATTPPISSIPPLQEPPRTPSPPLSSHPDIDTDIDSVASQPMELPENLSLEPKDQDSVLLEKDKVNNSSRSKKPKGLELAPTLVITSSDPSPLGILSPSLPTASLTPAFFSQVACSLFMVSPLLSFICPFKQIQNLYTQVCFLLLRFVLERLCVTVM
# How it was run: as §1
# ETV2 = molecular target: T4, ETV2 (Homo sapiens, UniProt O00321 1-342); details: protein: recombinant; tags: N-terminal GST; dsDNA, one strand shown
# T4 sequence: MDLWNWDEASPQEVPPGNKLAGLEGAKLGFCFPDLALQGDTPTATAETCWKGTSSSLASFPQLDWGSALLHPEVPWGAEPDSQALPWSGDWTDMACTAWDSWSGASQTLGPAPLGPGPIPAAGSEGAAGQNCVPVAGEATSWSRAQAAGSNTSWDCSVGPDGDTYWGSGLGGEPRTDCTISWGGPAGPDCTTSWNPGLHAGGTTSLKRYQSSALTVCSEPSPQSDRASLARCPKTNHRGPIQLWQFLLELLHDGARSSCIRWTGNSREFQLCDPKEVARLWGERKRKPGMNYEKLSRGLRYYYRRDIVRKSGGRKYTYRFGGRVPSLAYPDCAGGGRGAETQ
# How it was run: as §1
# ELF3 = molecular target: T5, ELF3 (Homo sapiens, UniProt P78545 1-371); details: protein: recombinant; tags: N-terminal GST; dsDNA, one strand shown
# T5 sequence: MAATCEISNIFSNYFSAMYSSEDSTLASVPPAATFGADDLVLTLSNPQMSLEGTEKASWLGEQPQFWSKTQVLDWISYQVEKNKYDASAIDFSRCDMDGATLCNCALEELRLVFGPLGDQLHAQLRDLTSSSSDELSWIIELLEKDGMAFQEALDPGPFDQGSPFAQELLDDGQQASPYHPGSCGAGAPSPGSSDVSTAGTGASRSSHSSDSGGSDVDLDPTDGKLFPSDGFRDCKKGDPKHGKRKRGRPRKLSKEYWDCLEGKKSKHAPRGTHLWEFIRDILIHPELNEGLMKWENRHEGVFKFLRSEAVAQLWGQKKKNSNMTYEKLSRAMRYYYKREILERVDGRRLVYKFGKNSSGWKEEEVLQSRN
# How it was run: as §1
# CRX = CRX (Homo sapiens, UniProt O43186 1-299); details: protein: recombinant; tags: N-terminal GST; dsDNA, one strand shown
# How it was run: as §1
# ETV1 = ETV1 (Homo sapiens, UniProt P50549 1-477); details: protein: recombinant; tags: N-terminal GST; dsDNA, one strand shown
# How it was run: as §1
# ERF = molecular target: T6, ERF (Homo sapiens, UniProt P50548 1-548); details: protein: recombinant; tags: N-terminal GST; dsDNA, one strand shown
# T6 sequence: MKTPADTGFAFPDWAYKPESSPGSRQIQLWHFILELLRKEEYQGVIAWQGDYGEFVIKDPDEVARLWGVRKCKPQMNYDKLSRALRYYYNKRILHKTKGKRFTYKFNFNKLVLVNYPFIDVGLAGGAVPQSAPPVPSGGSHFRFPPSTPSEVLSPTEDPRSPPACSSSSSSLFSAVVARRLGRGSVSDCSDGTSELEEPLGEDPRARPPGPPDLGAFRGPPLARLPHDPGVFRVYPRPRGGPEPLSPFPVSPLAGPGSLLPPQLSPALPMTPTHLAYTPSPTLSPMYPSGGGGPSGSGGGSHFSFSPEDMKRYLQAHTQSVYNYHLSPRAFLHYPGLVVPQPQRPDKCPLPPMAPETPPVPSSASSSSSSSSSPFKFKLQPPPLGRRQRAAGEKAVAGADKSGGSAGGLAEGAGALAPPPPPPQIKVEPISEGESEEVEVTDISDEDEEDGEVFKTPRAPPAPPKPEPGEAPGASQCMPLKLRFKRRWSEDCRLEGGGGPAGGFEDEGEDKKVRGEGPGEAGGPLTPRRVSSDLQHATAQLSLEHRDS
# How it was run: as §1
# ETV3L = molecular target: T7, ETV3L (Homo sapiens, UniProt Q6ZN32 1-361); details: protein: recombinant; tags: N-terminal GST; dsDNA, one strand shown
# T7 sequence: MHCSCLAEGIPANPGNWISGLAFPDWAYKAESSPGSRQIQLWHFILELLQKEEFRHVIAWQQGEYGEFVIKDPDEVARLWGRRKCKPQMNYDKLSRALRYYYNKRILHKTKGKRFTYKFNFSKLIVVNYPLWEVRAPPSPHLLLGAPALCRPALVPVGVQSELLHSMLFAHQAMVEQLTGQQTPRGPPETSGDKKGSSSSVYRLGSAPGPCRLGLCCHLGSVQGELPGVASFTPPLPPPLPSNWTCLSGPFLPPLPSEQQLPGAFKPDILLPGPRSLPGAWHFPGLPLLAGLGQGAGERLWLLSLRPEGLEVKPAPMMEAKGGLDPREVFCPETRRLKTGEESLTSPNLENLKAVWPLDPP
# How it was run: as §1
# ETS2 = molecular target: T8, ETS2 (Homo sapiens, UniProt P15036 1-469); details: protein: recombinant; tags: N-terminal GST; dsDNA, one strand shown
# T8 sequence: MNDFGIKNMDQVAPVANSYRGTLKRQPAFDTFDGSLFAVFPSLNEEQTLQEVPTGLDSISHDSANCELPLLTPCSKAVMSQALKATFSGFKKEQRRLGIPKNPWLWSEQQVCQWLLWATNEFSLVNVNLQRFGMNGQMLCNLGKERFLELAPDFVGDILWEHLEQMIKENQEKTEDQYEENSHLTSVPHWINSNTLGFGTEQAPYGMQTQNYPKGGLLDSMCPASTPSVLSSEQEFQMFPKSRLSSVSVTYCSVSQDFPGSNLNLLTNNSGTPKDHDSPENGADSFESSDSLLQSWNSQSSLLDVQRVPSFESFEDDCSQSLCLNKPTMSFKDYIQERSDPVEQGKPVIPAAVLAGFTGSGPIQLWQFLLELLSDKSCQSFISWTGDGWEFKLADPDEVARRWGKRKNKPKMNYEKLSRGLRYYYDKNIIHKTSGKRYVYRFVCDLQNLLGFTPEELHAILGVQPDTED
# How it was run: as §1
# SPDEF = molecular target: T9, SPDEF (Homo sapiens, UniProt O95238 1-335); details: protein: recombinant; tags: N-terminal GST; dsDNA, one strand shown
# T9 sequence: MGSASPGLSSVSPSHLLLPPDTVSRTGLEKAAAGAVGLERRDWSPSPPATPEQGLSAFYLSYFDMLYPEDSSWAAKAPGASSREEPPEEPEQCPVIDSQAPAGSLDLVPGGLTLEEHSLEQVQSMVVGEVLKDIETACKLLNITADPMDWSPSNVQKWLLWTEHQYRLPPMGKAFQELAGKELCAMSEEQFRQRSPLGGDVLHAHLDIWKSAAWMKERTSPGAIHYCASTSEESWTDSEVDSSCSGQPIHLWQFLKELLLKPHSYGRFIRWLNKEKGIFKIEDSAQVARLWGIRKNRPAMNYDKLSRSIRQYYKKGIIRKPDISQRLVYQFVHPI
# How it was run: as §1
# ETV7 = molecular target: T10, ETV7 (Homo sapiens, UniProt Q9Y603 1-341); details: protein: recombinant; tags: N-terminal GST; dsDNA, one strand shown
# T10 sequence: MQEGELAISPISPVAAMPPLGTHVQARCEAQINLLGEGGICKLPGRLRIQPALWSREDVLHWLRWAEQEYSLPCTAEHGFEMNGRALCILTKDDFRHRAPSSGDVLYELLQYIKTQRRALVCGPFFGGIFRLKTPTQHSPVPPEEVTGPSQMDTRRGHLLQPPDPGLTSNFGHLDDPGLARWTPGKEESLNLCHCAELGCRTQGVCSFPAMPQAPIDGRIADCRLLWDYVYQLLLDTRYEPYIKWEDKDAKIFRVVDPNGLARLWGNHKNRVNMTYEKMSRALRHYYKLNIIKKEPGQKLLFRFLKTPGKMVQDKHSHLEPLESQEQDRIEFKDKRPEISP
# How it was run: as §1
# ELF5 = molecular target: T11, ELF5 (Homo sapiens, UniProt Q9UKW6-2 1-255); details: protein: recombinant; tags: N-terminal GST; dsDNA, one strand shown
# T11 sequence: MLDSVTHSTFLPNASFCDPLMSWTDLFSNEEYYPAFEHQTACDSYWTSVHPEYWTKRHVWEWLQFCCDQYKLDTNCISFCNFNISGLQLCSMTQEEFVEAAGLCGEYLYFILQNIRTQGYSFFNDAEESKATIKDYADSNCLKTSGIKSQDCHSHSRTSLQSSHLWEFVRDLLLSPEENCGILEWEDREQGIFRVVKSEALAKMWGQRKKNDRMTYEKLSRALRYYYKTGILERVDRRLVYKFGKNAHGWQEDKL
# How it was run: as §1
# ETV3 = molecular target: T12, ETV3 (Homo sapiens, UniProt P41162-2 1-143); details: protein: recombinant; tags: N-terminal GST; dsDNA, one strand shown
# T12 sequence: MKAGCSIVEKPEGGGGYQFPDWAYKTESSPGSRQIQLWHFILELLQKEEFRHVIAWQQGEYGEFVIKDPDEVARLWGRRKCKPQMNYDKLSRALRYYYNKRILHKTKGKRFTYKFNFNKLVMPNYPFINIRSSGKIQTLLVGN
# How it was run: as §1
# ETV6 = ETV6 (Homo sapiens, UniProt P41212 1-452); details: protein: recombinant; tags: N-terminal GST; dsDNA, one strand shown
# How it was run: as §1
# Chain of ETV1 (P50549 whole entry): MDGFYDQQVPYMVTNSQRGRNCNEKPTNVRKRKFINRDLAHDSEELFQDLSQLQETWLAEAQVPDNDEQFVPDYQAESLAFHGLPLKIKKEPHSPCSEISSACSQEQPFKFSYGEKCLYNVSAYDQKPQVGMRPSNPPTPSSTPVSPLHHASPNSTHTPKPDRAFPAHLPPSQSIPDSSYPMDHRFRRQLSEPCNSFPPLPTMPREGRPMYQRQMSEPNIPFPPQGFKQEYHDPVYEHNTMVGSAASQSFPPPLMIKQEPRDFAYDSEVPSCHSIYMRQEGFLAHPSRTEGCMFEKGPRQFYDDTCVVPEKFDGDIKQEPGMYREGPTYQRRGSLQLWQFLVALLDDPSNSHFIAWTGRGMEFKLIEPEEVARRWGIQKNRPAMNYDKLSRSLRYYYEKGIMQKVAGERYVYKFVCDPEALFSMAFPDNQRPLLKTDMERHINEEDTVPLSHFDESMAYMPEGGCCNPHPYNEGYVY
# Chain of ETV6 (P41212 whole entry): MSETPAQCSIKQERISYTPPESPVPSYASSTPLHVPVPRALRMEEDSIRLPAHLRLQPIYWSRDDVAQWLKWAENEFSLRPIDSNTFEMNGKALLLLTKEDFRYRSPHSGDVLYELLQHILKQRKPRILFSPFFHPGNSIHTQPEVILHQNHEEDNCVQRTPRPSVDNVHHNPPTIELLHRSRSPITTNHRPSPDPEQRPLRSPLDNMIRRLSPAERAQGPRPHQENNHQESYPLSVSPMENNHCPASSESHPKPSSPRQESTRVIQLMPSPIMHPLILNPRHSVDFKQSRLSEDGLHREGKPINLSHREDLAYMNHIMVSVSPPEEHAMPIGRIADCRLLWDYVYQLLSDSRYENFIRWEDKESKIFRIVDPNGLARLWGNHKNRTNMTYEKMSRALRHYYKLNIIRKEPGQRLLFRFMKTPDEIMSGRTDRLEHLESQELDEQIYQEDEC
# Chain of ETV5 (P41161 whole entry): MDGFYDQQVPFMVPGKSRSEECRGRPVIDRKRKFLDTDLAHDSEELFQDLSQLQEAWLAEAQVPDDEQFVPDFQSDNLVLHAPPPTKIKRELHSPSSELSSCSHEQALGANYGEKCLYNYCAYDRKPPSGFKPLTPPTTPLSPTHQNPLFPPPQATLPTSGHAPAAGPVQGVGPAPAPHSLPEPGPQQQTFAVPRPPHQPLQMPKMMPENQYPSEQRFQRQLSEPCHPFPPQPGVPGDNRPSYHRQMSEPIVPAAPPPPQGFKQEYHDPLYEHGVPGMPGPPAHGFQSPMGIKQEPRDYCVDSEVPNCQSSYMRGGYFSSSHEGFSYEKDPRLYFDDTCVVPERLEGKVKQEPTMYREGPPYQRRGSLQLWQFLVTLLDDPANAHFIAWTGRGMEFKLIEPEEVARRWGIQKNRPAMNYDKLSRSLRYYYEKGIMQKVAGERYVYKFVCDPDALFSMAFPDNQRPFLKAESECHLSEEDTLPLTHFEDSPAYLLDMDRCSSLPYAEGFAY
# Chain of ELF4 (Q99607 whole entry): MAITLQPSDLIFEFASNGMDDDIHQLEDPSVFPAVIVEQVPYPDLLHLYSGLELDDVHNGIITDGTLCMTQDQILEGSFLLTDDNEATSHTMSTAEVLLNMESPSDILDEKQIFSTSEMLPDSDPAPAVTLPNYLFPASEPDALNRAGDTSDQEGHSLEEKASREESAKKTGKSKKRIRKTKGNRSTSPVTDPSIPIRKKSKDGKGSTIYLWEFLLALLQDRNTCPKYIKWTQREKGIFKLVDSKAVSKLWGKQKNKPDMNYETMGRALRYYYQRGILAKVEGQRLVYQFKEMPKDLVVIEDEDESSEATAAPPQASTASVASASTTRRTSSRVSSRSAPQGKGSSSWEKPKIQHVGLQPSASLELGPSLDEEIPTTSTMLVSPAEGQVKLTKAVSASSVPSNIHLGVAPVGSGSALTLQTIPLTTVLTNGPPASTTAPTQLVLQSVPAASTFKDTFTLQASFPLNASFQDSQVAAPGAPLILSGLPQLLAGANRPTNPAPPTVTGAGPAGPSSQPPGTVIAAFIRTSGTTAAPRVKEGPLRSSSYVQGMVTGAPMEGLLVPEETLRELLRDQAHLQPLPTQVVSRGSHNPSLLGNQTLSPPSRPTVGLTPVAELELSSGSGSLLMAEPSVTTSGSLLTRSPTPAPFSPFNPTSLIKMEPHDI
# Chain of CRX (O43186 whole entry): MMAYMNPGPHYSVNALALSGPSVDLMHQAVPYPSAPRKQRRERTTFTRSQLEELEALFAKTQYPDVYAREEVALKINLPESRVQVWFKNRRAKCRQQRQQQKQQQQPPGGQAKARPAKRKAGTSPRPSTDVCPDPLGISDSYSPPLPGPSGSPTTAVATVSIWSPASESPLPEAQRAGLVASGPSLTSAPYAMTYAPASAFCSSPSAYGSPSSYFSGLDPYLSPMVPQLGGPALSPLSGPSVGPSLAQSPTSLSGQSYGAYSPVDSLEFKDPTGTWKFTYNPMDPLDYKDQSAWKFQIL
# Chain of HSF1 (Q00613 whole entry): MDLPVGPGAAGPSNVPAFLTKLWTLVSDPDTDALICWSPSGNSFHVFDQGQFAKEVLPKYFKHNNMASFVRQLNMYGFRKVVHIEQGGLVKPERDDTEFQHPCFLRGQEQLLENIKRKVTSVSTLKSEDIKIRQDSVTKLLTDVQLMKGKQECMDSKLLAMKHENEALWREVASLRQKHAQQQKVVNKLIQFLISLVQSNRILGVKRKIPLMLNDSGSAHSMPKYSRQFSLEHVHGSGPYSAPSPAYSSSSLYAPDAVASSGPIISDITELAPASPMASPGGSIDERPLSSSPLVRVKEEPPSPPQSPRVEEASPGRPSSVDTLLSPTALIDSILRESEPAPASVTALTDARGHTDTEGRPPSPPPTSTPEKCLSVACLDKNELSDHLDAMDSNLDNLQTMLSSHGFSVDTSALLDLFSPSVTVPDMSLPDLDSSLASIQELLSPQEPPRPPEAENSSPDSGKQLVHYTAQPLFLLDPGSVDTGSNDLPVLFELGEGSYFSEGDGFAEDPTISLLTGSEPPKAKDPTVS
sequence,measurement,setting,value
TTTTTT,binding signal,FEV,"1.17 fold enrichment (6-mer frequency, TF over GST control)"
same,binding signal,ETV5,"1.23 fold enrichment (6-mer frequency, TF over GST control)"
same,binding signal,HSF1,"1.23 fold enrichment (6-mer frequency, TF over GST control)"
same,binding signal,SPIC,"1.3 fold enrichment (6-mer frequency, TF over GST control)"
same,binding signal,ELF4,"1.19 fold enrichment (6-mer frequency, TF over GST control)"
same,binding signal,ELK4,"1.17 fold enrichment (6-mer frequency, TF over GST control)"
same,binding signal,ETV2,"1.4 fold enrichment (6-mer frequency, TF over GST control)"
same,binding signal,ELF3,"1.33 fold enrichment (6-mer frequency, TF over GST control)"
same,binding signal,CRX,"1.24 fold enrichment (6-mer frequency, TF over GST control)"
same,binding signal,ETV1,"1.36 fold enrichment (6-mer frequency, TF over GST control)"
same,binding signal,ERF,"1.18 fold enrichment (6-mer frequency, TF over GST control)"
same,binding signal,ETV3L,"1.18 fold enrichment (6-mer frequency, TF over GST control)"
same,binding signal,ETS2,"1.09 fold enrichment (6-mer frequency, TF over GST control)"
same,binding signal,SPDEF,"1.22 fold enrichment (6-mer frequency, TF over GST control)"
same,binding signal,ETV7,"1.26 fold enrichment (6-mer frequency, TF over GST control)"
same,binding signal,ELF5,"1.14 fold enrichment (6-mer frequency, TF over GST control)"
same,binding signal,ETV3,"1.2 fold enrichment (6-mer frequency, TF over GST control)"
same,binding signal,ETV6,"1.11 fold enrichment (6-mer frequency, TF over GST control)"
